According to PubChem BioAssay (NCATS):
Unmarked numbers belong to inactive results. Records with an inconclusive call do not appear. Where a call stands in place of a potency, no number is given. Calls of active or inactive are those of the source. Unless noted, the call rests on the fitted dose curve; in most records, active means well fitted curve in the direction sought with a large enough effect; inconclusive means small, poorly fitted or top-dose-only effect, or another doubt; inactive means no such curve, though single readings can be large; an effect the other way counts as inactive or inconclusive.

Columns and labels:
[1] = target: Cytochrome P450 2D6 (Homo sapiens) (UniProt P10635); assay: Cytochrome P450 family 2 subfamily D member 6 (CYP2D6) small molecule antagonists: luciferase biochemical (cell-free) qHTS assay (AID 1645840; active means well fitted curve in the direction sought with a large enough effect in the repeat runs; an effect the other way counts as inactive or inconclusive; further: nearly all actives have a fitted effect of over 55% in size; further: potency means the concentration at half of the fitted maximal effect)
Outline: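 P450-Glo luminescent screen: recombinant CYP2D6 enzyme–proluciferin substrate mix preincubated with compound 10 min at room temperature, then NADPH regeneration added for 1 h at room temperature. Detection reagent added for 20 min; luciferin light read as relative luminescence units.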

[2] = target: Cytochrome P450 2C9 (Homo sapiens) (UniProt P11712); assay: Cytochrome P450 family 2 subfamily C member 9 (CYP2C9) small molecule antagonists: luciferase biochemical (cell-free) qHTS assay (AID 1645842; active means well fitted curve in the direction sought with a large enough effect in the repeat runs; an effect the other way counts as inactive or inconclusive; further: nearly all actives have a fitted effect of over 55% in size; further: potency means the concentration at half of the fitted maximal effect)
Outline: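 Luminescence, after 20 min with luciferin detection reagent, reflected CYP2C9 turnover during a 1 h NADPH-driven reaction at 37C. Enzyme-substrate mix contained 0.4% bovine serum albumin and was preincubated with compound 10 min at room temperature.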

[3] = Viability counterscreen for antagonist of constitutive androstane receptor (CAR) against the NCATS DSHEA and TCM libraries (AID 1794837);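 further: compound exposure lasted 24 h before viability reading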
Outline: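 Viability was measured by CellTiter-Fluor fluorescence (405/540 nm, 1 hr) in HepG2-CYP2B6-hCAR cells. Cells were co-treated 24 hr with 48 uM CITCO (final), antagonist mode, and test substances.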

[4] = Viability counterscreen for agonist of constitutive androstane receptor (CAR) against the NCATS DSHEA and TCM libraries (AID 1794838)
Outline: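 Cell viability, from CellTiter-Fluor fluorescence (405/540 nm), was scored after a 24 h, 37C exposure of HepG2 cells carrying CYP2B6 reporter and hCAR to test substances in presence of 0.75 uM PK11195.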

[5] = target: Nuclear receptor subfamily 1 group I member 3 (Homo sapiens) (UniProt Q14994); assay: Primary qHTS for agonist of constitutive androstane receptor (CAR) against the NCATS DSHEA and TCM libraries (AID 1794839);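 further: HepG2 cells expressing human CAR with a CYP2B6 reporter plus PK11195 antagonist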
Outline: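 Agonist mode in presence of hCAR antagonist PK11195 (0.75 µM final): test substances, 24 h, 37 °C, on HepG2-CYP2B6-hCAR cells. Same-well readouts: fluorescence viability, then ONE-Glo luminescence; CITCO as reference agonist.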

[6] = HepG2 viability counterscreen (readout 2: ATP content) against the NCATS DSHEA and TCM libraries (AID 1794840)
Outline: (§1)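 Readout 1: cellular protease activity, GF-AFC substrate (25 uM final, 30 min, fluorescence 380/510 nm). Readout 2: ATP content by CellTiter-Glo luminescence after 30 min at RT. Both follow ~24 h exposure of HepG2 cells (1,000/well) to substances.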

[7] = HepG2 viability counterscreen (readout 1: protease activity) against the NCATS DSHEA and TCM libraries (AID 1794841);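 further: cells exposed to compounds for about 24 h before the protease read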
Outline: as §1

[8] = target: Cytochrome P450 3A4 (Homo sapiens) (UniProt P08684); assay: qHTS for inhibitors of CYP3A4 against the NCATS DSHEA and TCM libraries (AID 1919971);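 further: inhibition lowers luminescence from luciferin made by CYP3A4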
Outline: (§2)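 Luminescent P450-Glo readout. Enzyme plus pro-luciferin substrate in manufacturer buffer (typically 100 mM KPO4); 15 min RT preincubation; 1x NADPH regenerating system, 30-45 min RT in the dark; detection reagent 30 min.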

[9] = target: Cytochrome P450 2D6 (Homo sapiens) (UniProt P10635); assay: qHTS for inhibitors of CYP2D6 against the NCATS DSHEA and TCM libraries (AID 1919972)
Outline: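 Steps: enzyme plus luciferin substrate dispensed; test substances pinned; 15 min RT; 1x NADPH regenerating solution added, 30–45 min RT protected from light; detection reagent, 30 min RT; luminescence measured. Minus-enzyme wells as background.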

[10] = target: Cytochrome P450 2C9 (Homo sapiens) (UniProt P11712); assay: qHTS for inhibitors of CYP2C9 against the NCATS DSHEA and TCM libraries (AID 1919973);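 further: luminogenic pro-luciferin CYP2C9 substrate turned into luciferin with NADPH regeneration; series mostly up to about 34 µM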
Outline: as §2

[11] = target: Cytochrome P450 2C19 (Homo sapiens) (UniProt P33261); assay: qHTS for inhibitors of CYP2C19 against the NCATS DSHEA and TCM libraries (AID 1919974);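 further: luminescence from luciferin released by CYP2C19 oxidation of a pro-luciferin substrate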
Outline: as §2

[12] = KB-3-1 P-gp reporter qHTS against the NCATS DSHEA and TCM libraries (AID 1919975)
Outline: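 Cell viability by CellTiter-Glo luminescence following ~72 h compound exposure (concentration-response). Uses parental, non-P-gp-overexpressing KB-3-1 line, 500 cells/well in DMEM/10% FBS, attached ~4 h before dosing.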

[13] = target: Cytochrome P450 1A2 (Homo sapiens) (UniProt P05177); assay: qHTS for inhibitors of CYPIA2 against the NCATS DSHEA and TCM libraries (AID 1919976);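 further: light from luciferin formed by CYP1A2 from a pro-luciferin substrate; series mostly up to about 37 µM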
Outline: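 Human CYP1A2 with its pro-luciferin substrate in supplier buffer (typically 100 mM KPO4) was pre-incubated with compounds 15 min at RT. Reaction was started with 1x NADPH regeneration solution and run 30-45 min at RT in the dark, then luminescence was read after P450-Glo detection reagent (30 min RT).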

[14] = qHTS Counterscreen for compound interference against the NCATS DSHEA and TCM libraries (AID 1919978); details: firefly luciferase detection reagent interference, luminescence;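 further: compounds preincubated with 1 µM D-luciferin or buffer before detection reagent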
Outline: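 With 1 uM D-luciferin or phosphate buffer only, compounds at final 19.5 nM–39.8 uM were incubated for 15 min at room temperature. Luciferase detection reagent was then added, and luminescence was measured after a further 30 min at room temperature.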

[15] = Dual reporter qHTS for agonist of Pregnane X Receptor (hPXR) against the NCATS DSHEA and TCM libraries: Fluorescence readout (AID 1920058)
Outline: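 hPXR-Luc HepG2 cells (2000/well) in phenol red-free medium with charcoal-stripped FBS attached for 5 h, then were exposed to compounds for about 24 h at 37 °C. Viability was read by CellTiter-Fluor fluorescence (Ex/Em 405/540 nm) after 1 h.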

[16] = target: Nuclear receptor subfamily 1 group I member 2 (Homo sapiens) (UniProt O75469); assay: Dual reporter qHTS for agonist of Pregnane X Receptor (hPXR) against the NCATS DSHEA and TCM libraries: Luminescence readout (AID 1920059)
Outline: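 Luminescent PXR reporter read (ONE-Glo) after a CellTiter-Fluor viability read, following 24 h, 37C treatment of HepG2 cells stably carrying hPXR-Luc.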

[17] = target: Nuclear receptor subfamily 1 group I member 2 (Homo sapiens) (UniProt O75469); assay: Dual reporter qHTS for antagonist of Pregnane X Receptor (hPXR) against the NCATS DSHEA and TCM libraries: Luminescence Readout (AID 1920060)
Outline: (§3)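 Rifampicin-stimulated (2 uM final) hPXR-luciferase HepG2 cells were treated for 24 h with DSNP/TCM substances. Viability came from CellTiter-Fluor fluorescence, reporter activity from ONE-Glo luminescence.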

[18] = Dual reporter qHTS for antagonist of Pregnane X Receptor (hPXR) against the NCATS DSHEA and TCM libraries: Fluorescence Readout (AID 1920061)
Outline: as §3

[19] = target: Glutathione peroxidase 1 (Homo sapiens) (UniProt P07203); assay: Primary qHTS Assay for Inhibitors of Recombinant Selenoprotein Glutathione Peroxidase 1 (GPX1) (AID 1845191); further: nearly all actives have a fitted effect of over 65% in size
Outline: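 10 nM GPX1 + cpd, 30 min RT; start w/ 1 mM GSH, 0.5 mM cumene hydroperoxide, 0.5 mM NADPH, 100 nM GR, 0.01% BSA; buffer 50 mM Tris-HCl pH 7.5, 2 mM EDTA, 150 mM NaCl; Fl 340/450, 0 & 15 min.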

[20] = target: Phospholipid hydroperoxide glutathione peroxidase GPX4 (Homo sapiens) (UniProt P36969); assay: Primary qHTS Assay for Inhibitors of Recombinant Selenoprotein Glutathione Peroxidase 4 (GPX4) (AID 1845192); further: nearly all actives have a fitted effect of over 65% in size
Outline: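 NADPH consumption, followed by fluorescence at 340/450 nm between 0 and 15 min, reports GPX4 activity via coupled glutathione reductase (100 nM). Enzyme 200 nM was pre-exposed to compound 30 min; 0.5 mM cumene hydroperoxide and 1 mM GSH served as substrates.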

[21] = target: Rap guanine nucleotide exchange factor 3 (Homo sapiens) (UniProt O95398); assay: Confirmatory qHTS for antagonist of cAMP-regulated guanine nucleotide exchange factor 3 (EPAC1) (AID 1645880); further: nearly all actives have a fitted effect of over 55% in size; further: potency means the concentration at half of the fitted maximal effect
Outline: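 Nucleotide exchange uses 100 nM EPAC1, 250 nM RAP1B-BODIPY-GDP and 50 uM GDP, with compounds in a concentration-titration series. After 5 min at room temperature, fluorescence (480 nm ex/540 nm em) is read every 5 min for 30 min. Data are normalized to control ATA and DMSO.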

[22] = target: Rap guanine nucleotide exchange factor 3 (Homo sapiens) (UniProt O95398); assay: Confirmatory qHTS for agonist of cAMP-regulated guanine nucleotide exchange factor 3 (EPAC1) (AID 1645881); further: nearly all actives have a fitted effect of over 75% in size; further: potency means the concentration at half of the fitted maximal effect
[23] = target: Rap guanine nucleotide exchange factor 4 (Homo sapiens) (UniProt Q8WZA2); assay: Confirmatory qHTS for agonist of cAMP-regulated guanine nucleotide exchange factor 4 (EPAC2) (AID 1645884);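 further: nucleotide exchange releases bodipy-GDP from Rap1 and this lowers its fluorescence; nearly all actives have a fitted effect of over 65% in size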
[24] = target: Rap guanine nucleotide exchange factor 4 (Homo sapiens) (UniProt Q8WZA2); assay: Confirmatory qHTS for antagonist of cAMP-regulated guanine nucleotide exchange factor 4 (EPAC2) (AID 1645885); further: nearly all actives have a fitted effect of over 25% in size; further: potency means the concentration at half of the fitted maximal effect
[25] = target: Rap guanine nucleotide exchange factor 3 (Homo sapiens) (UniProt O95398); assay: Counterscreen qHTS for antagonist of cAMP-regulated guanine nucleotide exchange factor 3 (EPAC1) (AID 1645888);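 further: fluorescence loss as bound BODIPY-GDP is released from Rap1B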
Outline: (§4)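 Rap1B-BODIPY-GDP 250 nM + GDP 50 uM; cpds 7-pt, final 9.74 nM–152 uM (activator mode) or from 7.32 nM upwards (inhibitor mode); RT; FI 480/540 nm at 5 and 30 min, then ± cAMP, reread.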

[26] = target: Rap guanine nucleotide exchange factor 3 (Homo sapiens) (UniProt O95398); assay: Counterscreen qHTS for agonist of cAMP-regulated guanine nucleotide exchange factor 3 (EPAC1) (AID 1645889); further: nearly all actives have a fitted effect of over 40% in size; further: potency means the concentration at half of the fitted maximal effect
Outline: as §4

Chain of Cytochrome P450 2C9 (Homo sapiens) (P11712 whole entry, looked up): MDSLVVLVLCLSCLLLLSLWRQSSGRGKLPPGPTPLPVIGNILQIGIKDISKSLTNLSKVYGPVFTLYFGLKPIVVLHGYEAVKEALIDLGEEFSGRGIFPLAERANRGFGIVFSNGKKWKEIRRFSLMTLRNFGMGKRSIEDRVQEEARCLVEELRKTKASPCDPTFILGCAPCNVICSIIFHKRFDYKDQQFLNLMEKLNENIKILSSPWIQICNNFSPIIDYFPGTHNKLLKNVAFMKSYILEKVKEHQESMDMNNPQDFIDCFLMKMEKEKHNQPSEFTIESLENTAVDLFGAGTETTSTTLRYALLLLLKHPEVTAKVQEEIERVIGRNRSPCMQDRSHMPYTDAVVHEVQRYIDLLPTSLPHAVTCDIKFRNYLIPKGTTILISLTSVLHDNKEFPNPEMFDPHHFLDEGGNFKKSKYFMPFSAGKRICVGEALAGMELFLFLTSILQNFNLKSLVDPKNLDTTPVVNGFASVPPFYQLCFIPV
Chain of Rap guanine nucleotide exchange factor 4 (Homo sapiens) (Q8WZA2 whole entry, looked up): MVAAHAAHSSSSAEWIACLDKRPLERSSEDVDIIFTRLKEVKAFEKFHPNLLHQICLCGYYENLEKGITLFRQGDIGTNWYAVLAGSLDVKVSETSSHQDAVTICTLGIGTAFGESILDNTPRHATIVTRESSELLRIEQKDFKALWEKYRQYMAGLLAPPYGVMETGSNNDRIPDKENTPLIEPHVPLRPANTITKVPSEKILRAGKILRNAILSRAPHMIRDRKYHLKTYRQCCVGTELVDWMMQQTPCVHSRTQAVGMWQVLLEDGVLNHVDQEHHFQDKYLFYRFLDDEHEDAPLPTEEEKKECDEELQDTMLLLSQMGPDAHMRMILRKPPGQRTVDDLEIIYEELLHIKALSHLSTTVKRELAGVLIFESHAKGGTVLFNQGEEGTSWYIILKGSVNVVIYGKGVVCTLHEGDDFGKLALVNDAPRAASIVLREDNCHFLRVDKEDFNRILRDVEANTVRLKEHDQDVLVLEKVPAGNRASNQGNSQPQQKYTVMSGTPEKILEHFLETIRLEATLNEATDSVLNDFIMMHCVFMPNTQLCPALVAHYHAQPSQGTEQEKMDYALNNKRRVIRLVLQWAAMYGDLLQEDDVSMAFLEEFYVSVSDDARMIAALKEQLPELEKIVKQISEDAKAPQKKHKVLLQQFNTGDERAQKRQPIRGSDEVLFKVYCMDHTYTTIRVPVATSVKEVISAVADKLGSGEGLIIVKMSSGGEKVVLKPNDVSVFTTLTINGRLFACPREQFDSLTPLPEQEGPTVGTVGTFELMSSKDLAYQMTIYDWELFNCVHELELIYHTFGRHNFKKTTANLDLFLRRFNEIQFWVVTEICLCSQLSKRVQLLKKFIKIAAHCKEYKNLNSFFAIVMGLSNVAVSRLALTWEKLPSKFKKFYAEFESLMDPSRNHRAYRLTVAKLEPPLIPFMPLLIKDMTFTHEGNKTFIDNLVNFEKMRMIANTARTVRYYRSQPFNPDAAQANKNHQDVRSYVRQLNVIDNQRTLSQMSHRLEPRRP
Chain of Rap guanine nucleotide exchange factor 3 (Homo sapiens) (O95398 whole entry, looked up): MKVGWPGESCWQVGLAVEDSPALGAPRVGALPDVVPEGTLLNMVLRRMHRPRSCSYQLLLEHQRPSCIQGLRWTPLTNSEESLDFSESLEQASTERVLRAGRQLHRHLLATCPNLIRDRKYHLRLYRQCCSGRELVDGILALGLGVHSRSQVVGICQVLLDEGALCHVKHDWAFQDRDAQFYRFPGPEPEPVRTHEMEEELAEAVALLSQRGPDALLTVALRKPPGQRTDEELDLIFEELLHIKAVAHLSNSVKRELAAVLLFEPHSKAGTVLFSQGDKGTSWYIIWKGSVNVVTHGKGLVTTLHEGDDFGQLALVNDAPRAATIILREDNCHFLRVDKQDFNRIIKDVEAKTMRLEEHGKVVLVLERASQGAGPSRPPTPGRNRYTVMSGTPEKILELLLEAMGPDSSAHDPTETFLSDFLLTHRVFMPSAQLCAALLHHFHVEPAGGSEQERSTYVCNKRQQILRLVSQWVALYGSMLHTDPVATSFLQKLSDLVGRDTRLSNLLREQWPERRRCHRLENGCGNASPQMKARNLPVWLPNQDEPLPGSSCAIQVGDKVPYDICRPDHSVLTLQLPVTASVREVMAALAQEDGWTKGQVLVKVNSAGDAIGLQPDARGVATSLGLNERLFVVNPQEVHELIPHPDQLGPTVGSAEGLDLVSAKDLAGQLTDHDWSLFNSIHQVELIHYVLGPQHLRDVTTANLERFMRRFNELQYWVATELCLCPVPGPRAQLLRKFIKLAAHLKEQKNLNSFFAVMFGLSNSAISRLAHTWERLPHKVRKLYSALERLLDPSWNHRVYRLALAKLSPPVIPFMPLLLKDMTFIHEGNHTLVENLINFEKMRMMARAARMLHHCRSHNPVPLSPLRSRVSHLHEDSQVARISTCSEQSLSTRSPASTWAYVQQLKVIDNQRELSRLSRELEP
Chain of Phospholipid hydroperoxide glutathione peroxidase GPX4 (Homo sapiens) (P36969 whole entry, looked up): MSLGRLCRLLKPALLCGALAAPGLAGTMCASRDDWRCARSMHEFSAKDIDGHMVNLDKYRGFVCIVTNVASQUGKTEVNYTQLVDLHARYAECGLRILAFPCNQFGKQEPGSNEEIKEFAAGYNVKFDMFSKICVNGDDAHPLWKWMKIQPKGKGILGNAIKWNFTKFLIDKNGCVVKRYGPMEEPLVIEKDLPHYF
Chain of Cytochrome P450 2D6 (Homo sapiens) (P10635 whole entry, looked up): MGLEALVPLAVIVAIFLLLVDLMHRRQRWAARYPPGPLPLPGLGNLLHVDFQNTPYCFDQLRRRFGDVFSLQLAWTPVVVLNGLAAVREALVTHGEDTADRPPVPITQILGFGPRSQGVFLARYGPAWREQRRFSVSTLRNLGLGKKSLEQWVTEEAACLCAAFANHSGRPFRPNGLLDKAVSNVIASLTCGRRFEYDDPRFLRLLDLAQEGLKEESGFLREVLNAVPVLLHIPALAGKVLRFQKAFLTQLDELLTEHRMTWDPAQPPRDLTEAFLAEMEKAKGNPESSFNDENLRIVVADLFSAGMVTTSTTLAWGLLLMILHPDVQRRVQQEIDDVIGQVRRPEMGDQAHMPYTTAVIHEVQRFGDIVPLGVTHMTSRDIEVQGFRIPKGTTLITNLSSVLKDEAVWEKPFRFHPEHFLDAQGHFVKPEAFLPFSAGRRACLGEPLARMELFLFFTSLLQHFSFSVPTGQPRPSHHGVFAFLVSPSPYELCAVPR
Chain of Glutathione peroxidase 1 (Homo sapiens) (P07203 whole entry, looked up): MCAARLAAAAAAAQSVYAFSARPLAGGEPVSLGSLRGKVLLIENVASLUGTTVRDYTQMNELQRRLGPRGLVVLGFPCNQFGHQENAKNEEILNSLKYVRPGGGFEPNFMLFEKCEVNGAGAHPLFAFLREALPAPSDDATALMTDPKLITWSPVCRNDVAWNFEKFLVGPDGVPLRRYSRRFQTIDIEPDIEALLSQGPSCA
Chain of Nuclear receptor subfamily 1 group I member 2 (Homo sapiens) (O75469 whole entry, looked up): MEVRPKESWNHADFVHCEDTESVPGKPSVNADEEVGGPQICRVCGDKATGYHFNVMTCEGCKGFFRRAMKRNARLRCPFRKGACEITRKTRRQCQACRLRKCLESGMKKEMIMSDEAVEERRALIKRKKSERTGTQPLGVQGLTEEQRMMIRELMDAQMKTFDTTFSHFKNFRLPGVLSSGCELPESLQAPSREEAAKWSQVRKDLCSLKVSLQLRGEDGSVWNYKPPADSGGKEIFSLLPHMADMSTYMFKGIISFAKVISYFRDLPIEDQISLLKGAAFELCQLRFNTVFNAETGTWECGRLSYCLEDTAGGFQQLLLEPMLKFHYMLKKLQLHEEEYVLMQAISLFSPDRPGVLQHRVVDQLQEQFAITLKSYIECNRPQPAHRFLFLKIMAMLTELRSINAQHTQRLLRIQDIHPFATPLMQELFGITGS
Chain of Nuclear receptor subfamily 1 group I member 3 (Homo sapiens) (Q14994 whole entry, looked up): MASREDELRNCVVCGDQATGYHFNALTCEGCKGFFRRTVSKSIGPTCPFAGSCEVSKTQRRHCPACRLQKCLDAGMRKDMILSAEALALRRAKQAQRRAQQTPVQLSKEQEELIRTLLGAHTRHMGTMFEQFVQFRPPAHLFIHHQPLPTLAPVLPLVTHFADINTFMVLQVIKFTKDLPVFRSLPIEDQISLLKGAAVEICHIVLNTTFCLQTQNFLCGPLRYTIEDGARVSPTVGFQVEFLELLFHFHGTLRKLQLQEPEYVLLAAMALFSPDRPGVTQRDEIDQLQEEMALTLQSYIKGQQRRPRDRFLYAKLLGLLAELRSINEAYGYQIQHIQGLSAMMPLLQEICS
Chain of Cytochrome P450 1A2 (Homo sapiens) (P05177 whole entry, looked up): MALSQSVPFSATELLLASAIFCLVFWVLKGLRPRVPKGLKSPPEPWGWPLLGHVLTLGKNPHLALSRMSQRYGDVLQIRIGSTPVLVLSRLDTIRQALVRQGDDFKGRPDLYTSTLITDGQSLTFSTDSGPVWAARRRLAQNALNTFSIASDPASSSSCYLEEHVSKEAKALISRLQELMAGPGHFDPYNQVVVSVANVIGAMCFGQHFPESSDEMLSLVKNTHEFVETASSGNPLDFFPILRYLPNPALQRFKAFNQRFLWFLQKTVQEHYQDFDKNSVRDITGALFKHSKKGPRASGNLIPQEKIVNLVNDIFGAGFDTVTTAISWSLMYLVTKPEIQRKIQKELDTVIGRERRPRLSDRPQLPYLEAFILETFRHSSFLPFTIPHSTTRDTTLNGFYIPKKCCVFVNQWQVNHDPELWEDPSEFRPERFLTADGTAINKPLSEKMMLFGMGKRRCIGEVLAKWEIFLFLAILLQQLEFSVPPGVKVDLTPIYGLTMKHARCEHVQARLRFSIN

Q: Which Potency [1] does the source give for CCC(/C=C/[C@@H](C)[C@H]1CCC2C3CC=C4C[C@@H](O)CC[C@]4(C)C3CC[C@@]21C)C(C)C (stereo partly drawn) here?
A: inactive

Q: What about the Potency [2] of the same molecule?
A: inactive

Q: And the outcome [3]?
A: inactive

Q: And the outcome [4]?
A: inactive

Q: And the outcome [5]?
A: inactive

Q: And the outcome [6]?
A: inactive

Q: What about the outcome [7] of the same molecule?
A: inactive

Q: And the outcome [8]?
A: inactive

Q: What about the outcome [9] of the same molecule?
A: inactive

Q: What about the outcome [10] of the same molecule?
A: inactive

Q: What about the outcome [11] of the same molecule?
A: inactive

Q: And the outcome [12]?
A: inactive

Q: And the outcome [13]?
A: inactive

Q: What about the max response [14] of the same molecule?
A: 3.05%

Q: And the outcome [15]?
A: inactive

Q: And the outcome [16]?
A: inactive

Q: And the outcome [17]?
A: inactive

Q: And the outcome [18]?
A: inactive

Q: Which Potency [1] does the source give for Cc1ccccc1CNC(=O)CCCn1c(=O)c2cccn2c2ccccc21 here?
A: 6.74 µM (active)

Q: What about the Potency [2] of the same molecule?
A: 9.52 µM (active)

Q: For N[C@@H]1CCCCN(c2c(F)cc3c(=O)c(C(=O)O)cn(C4CC4)c3c2Cl)C1, which Potency [1] is on record?
A: inactive

Q: And the Potency [2]?
A: inactive

Q: And the Potency [19]?
A: inactive

Q: And the Potency [20]?
A: inactive

Q: Which results are given for COc1ccc(-c2n[nH]c3c2cnc2cc(OC)c(OC)cc23)cc1?
A: Potency [1]: inactive; Potency [2]: inactive

Q: What does the source list for C#C[C@]1(O)CC[C@@H]2[C@@H]3CCC4=CCCC[C@@H]4[C@H]3C(=C)C[C@@]21CC?
A: Potency [1]: inactive; Potency [2]: 3.38 µM (active); Potency [19]: inactive

Q: Which Potency [1] does the source give for CC(C)[C@H]1CC[C@H](C)C[C@H]1O here?
A: inactive

Q: And the Potency [2]?
A: inactive

Q: What about the Potency [19] of the same molecule?
A: inactive

Q: And the Potency [20]?
A: inactive

Q: For Cc1cc(OCCCSc2nc(-c3ccc(C(C)(C)C)cc3)nc3cc(=O)[nH]n23)ccc1Cl, which Potency [1] is on record?
A: inactive

Q: And the Potency [2]?
A: 15.1 µM (active)

Q: And the Potency [21]?
A: 67.5 µM (active)

Q: And the Potency [22]?
A: inactive

Q: And the Potency [23]?
A: inactive

Q: What about the outcome [24] of the same molecule?
A: inactive [at 12.7 µM]

Q: And the Potency [25]?
A: inactive

Q: What about the Potency [26] of the same molecule?
A: inactive

Q: Which Potency [1] does the source give for CC1=C(C(=O)Nc2cccc(-c3cn[nH]c3)c2)C(c2ccccc2Cl)N=C(Nc2nc3ccccc3o2)N1 (stereo not drawn) here?
A: 21.3 µM (active)

Q: What about the Potency [2] of the same molecule?
A: 1.07 µM (active)

Q: For CCOc1cc(CNC(=O)c2ccc(C)c(NC(=O)c3nsc4ccccc34)c2)ccc1OC, which Potency [1] is on record?
A: inactive

Q: And the Potency [2]?
A: 1.51 µM (active)

Q: With COc1ccc(NC(=O)Cn2ccn(-c3ccc(C)c(C)c3)c(=O)c2=O)cc1Cl as the molecule, how does the Potency [1] read?
A: inactive

Q: And the Potency [2]?
A: inactive

Q: For CC(C)[C@H](N)C(=O)O, which Potency [1] is on record?
A: inactive

Q: And the Potency [2]?
A: inactive

Q: And the Potency [19]?
A: inactive

Q: And the Potency [20]?
A: inactive

Q: With CCOC(=O)c1c(NC(=O)c2ccc(S(=O)(=O)N(C)C3CCCCC3)cc2)sc2c1CCN(C(C)C)C2 as the molecule, how does the Potency [1] read?
A: 9.52 µM (active)

Q: And the Potency [2]?
A: 5.35 µM (active)

Q: And the Potency [21]?
A: inactive

Q: And the Potency [22]?
A: 89.1 µM (active)

Q: What about the Potency [23] of the same molecule?
A: inactive

Q: And the Potency [24]?
A: 4.26 µM (active)

Q: And the Potency [26]?
A: 20 µM (active)
